{"source": "PubChem BioAssay (NCATS)", "note": "Inconclusive results are not listed. The source made the active and inactive calls. Calls come from the whole dose curve; as a rule, active = well fitted inhibition curve with a large enough effect; inconclusive = small, poorly fitted or top-dose-only effect; inactive = no such curve, though single readings can be large or run the other way. % is set by controls: 0 for no effect and ±100 for the full control effect; potency is the fitted concentration of half-maximal effect."}
{"tested_on": "Zika virus NS2B-NS3 protease (linked construct)", "experiment": "Primary screen NINDS Rhodamine qHTS for Zika virus inhibitors (AID 1347160); note: nearly all actives have a fitted effect of over 55% in size", "settings": "purified NS2B-NS3 protease, Rhodamine110 substrate fluorescence; series mostly up to 57.1 µM; activity change, negative = inhibition: at the top concentration", "how_it_was_run": "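In 10 mM Tris-HCl pH 8.0 containing 0.01% Tween 20, linked NS2B-NS3 protease (25 nM final) is exposed to test compounds for 15 min. Cleavage of 1.5 microM Rhodamine110 substrate is tracked by fluorescence over 15 min.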"}
{"smiles": "O=S(=O)(NC1CCC(c2cc(F)ccc2F)(S(=O)(=O)c2ccc(Cl)cc2)CC1)C(F)(F)F", "note": "(stereo not given)", "Potency": "12.6 µM (active)"}
{"smiles": "CC1=C(C(=O)O)/C(=C\\CO[C@@H]2O[C@H](CO)[C@@H](O)[C@H](O)[C@H]2O)C(OC(=O)/C=C/c2ccc(O)cc2)C1", "note": "(stereo not given in full)", "activity change, negative = inhibition": "18.9% [at 33.1 µM] (inactive)"}
{"smiles": "CC1C(OC(=O)c2ccccc2)C(O)C2C(C(=O)O)=COC(OC3OC(CO)C(O)C(O)C3O)C12", "note": "(stereo not given)", "outcome": "inactive [at 33.1 µM]"}
{"smiles": "Cc1oc2ccccc2c1CNC(=O)NCc1cccs1", "activity change, negative = inhibition": "1.19% (inactive)"}
{"smiles": "CC1CCC2(C(=O)O)CCC3(C)C(=CCC4C5(C)CCC(O)C(C)(CO)C5CCC43C)C2C1(C)O", "note": "(stereo not given)", "activity change, negative = inhibition": "-2.54% [at 33.1 µM] (inactive)"}
{"smiles": "C=CCC1=C[C@]2(OC)[C@H](C)[C@@H](c3ccc(O)c(OC)c3)O[C@]2(OC)CC1=O", "activity change, negative = inhibition": "-6.88% [at 33.1 µM] (inactive)"}
{"smiles": "C[C@H](NC(=O)CCc1nc2ccccc2c(=O)[nH]1)c1ccccc1", "outcome": "inactive"}
{"smiles": "Cc1cc(C)c(CNC(=O)c2cc(-c3ccc(CN4CCOCC4)cc3)cc3c2cnn3C2CCCC2)c(=O)[nH]1", "activity change, negative = inhibition": "14.5% (inactive)"}
{"smiles": "CN(C)CC1CCOC1(c1ccccc1)c1ccccc1", "note": "(stereo not given)", "activity change, negative = inhibition": "38% [at 15.1 µM] (inactive)"}
{"smiles": "COc1cc(Br)c(Nc2nc(-c3c(C)nc4ncccn34)cs2)c(Br)c1", "activity change, negative = inhibition": "20.1% (inactive)"}
{"smiles": "CC1COC2(OC3CC4C5CC(O[C@@H]6O[C@H](C)[C@@H](O[C@@H]7O[C@@H](C)[C@H](O)[C@@H](O)[C@H]7O)[C@H](O)[C@H]6O)C6CC(O)CCC6(C)C5CCC4(C)C3C2C)C(O)C1", "note": "(stereo not given in full)", "activity change, negative = inhibition": "-7.25% [at 15.1 µM] (inactive)"}
{"smiles": "N=c1nc2n(cc1F)C1OC(CO)C(O)C1O2", "note": "(stereo not given)", "outcome": "inactive"}
{"smiles": "C=C1CCC2C(C)(C(=O)O)CCCC2(C)C1CCC(C)CC(=O)O", "note": "(stereo not given)", "activity change, negative = inhibition": "-15.5% [at 33.1 µM] (inactive)"}
{"smiles": "CC(=O)NC[C@H]1CN(c2ccc(N3CCN(C(=O)CO)CC3)c(F)c2)C(=O)O1", "activity change, negative = inhibition": "-1.6% (inactive)"}
{"smiles": "C=CC1C(OC2OC(CO)C(O)C(O)C2O)OC=C2C(=O)N3C(C(=O)O)Cc4c([nH]c5ccccc45)C3CC21", "note": "(stereo not given)", "outcome": "inactive [at 33.1 µM]"}
{"smiles": "N#C[C@@H]1CCCN1C(=O)CNC12CC3CC(CC(O)(C3)C1)C2", "outcome": "inactive"}
{"smiles": "COc1c2c(c(C)c3c1C(=O)OC3)OC1(C)CC(O)C34OC(OC)(CC(OC(C)=O)C3(C)C1C2)OC4(C)C", "note": "(stereo not given)", "activity change, negative = inhibition": "-21.2% [at 33.1 µM] (inactive)"}
{"smiles": "C[C@@H]1O[C@@H](OC[C@H]2O[C@@H](OC(CCCCc3ccc(O)cc3)CCc3ccc(O)cc3)[C@H](O)[C@@H](O)[C@@H]2O)[C@H](O)[C@H](O)[C@H]1O", "note": "(stereo not given in full)", "activity change, negative = inhibition": "-6.55% [at 15.1 µM] (inactive)"}
{"smiles": "CC(=O)O[C@H]1[C@@H](O)[C@H](O[C@H]2[C@@H]3C=CO[C@@H](O[C@H]4O[C@@H](CO)[C@H](O)[C@@H](O)[C@@H]4O)[C@@H]3[C@@]3(CO)O[C@@H]23)O[C@@H](C)[C@@H]1OC(=O)/C=C/c1ccccc1", "activity change, negative = inhibition": "14.8% [at 15.1 µM] (inactive)"}
{"smiles": "CC[C@]1(O)CC2CN(CCc3c([nH]c4ccccc34)[C@@](C(=O)OC)(c3cc4c(cc3OC)N(C=O)[C@H]3[C@@](O)(C(=O)OC)[C@H](OC(C)=O)[C@]5(CC)C=CCN6CC[C@]43[C@@H]65)C2)C1", "note": "(stereo not given in full)", "activity change, negative = inhibition": "71.8% [at 33.1 µM] (inactive)"}
{"smiles": "Cc1cc(N2CCN([C@@H]3CN[C@H](C(=O)N4CCSC4)C3)CC2)n(-c2ccccc2)n1", "activity change, negative = inhibition": "-17.4% (inactive)"}
{"smiles": "CC(=O)O[C@@H]1CC(C)=C2[C@H]1[C@H](C)CC[C@H]2/C=C(\\C)C(=O)O", "activity change, negative = inhibition": "0.228% (inactive)"}
{"smiles": "COc1cc2ncnc(Nc3cccc(Cl)c3F)c2cc1OC(=O)N1CCN(C)C[C@H]1C", "activity change, negative = inhibition": "23.7% (inactive)"}
{"smiles": "CC1CCC2(CO)C(C(=O)O)=CCCC2C1(C)CCc1ccoc1", "note": "(stereo not given)", "activity change, negative = inhibition": "-13.3% [at 33.1 µM] (inactive)"}
{"smiles": "CC(C)CCC[C@@H](C)[C@H]1CC[C@H]2[C@@H]3CC(=O)[C@H]4C[C@@H](O)CC[C@]4(C)[C@H]3CC[C@]12C", "activity change, negative = inhibition": "-21.1% (inactive)"}
{"smiles": "COc1cc(C(=O)OC[C@H]2O[C@@H](Oc3ccccc3/C=C/C(=O)O)[C@H](O)[C@@H](O)[C@@H]2O)cc(OC)c1OC", "activity change, negative = inhibition": "-11.9% [at 33.1 µM] (inactive)"}
{"smiles": "C/C=C1\\[C@H](O[C@@H]2O[C@H](CO)[C@@H](O)[C@H](O)[C@H]2O)OC=C(C(=O)OC)[C@H]1CC(=O)OC[C@H]1O[C@@H](OCCc2ccc(O)cc2)[C@H](O)[C@@H](O)[C@@H]1O", "outcome": "inactive [at 15.1 µM]"}
{"smiles": "C[C@@H]1C(=O)O[C@H]2[C@@H](O)C34[C@H]5C[C@@H](C(C)(C)C)C36[C@@H](OC(=O)[C@@H]6O)O[C@@]4(C(=O)O5)[C@@]12O", "note": "(stereo not given in full)", "activity change, negative = inhibition": "-7.7% (inactive)"}
{"smiles": "CC1(C)CC[C@]2(C(=O)O[C@@H]3O[C@H](CO)[C@@H](O)[C@H](O)[C@H]3O)CC[C@]3(C)C(=CCC4[C@@]5(C)CC[C@H](O[C@@H]6O[C@H](C(=O)O)[C@@H](O)[C@H](O)[C@H]6O)C(C)(C)C5CC[C@]43C)C2C1", "note": "(stereo not given in full)", "activity change, negative = inhibition": "-16.1% [at 15.1 µM] (inactive)"}
{"smiles": "OC[C@H]1O[C@@H](Oc2ccccc2)[C@H](O)[C@@H](O)[C@@H]1O", "activity change, negative = inhibition": "-12.5% (inactive)"}
{"smiles": "COc1ccccc1Oc1ccc(N(Cc2cccnc2)S(=O)(=O)CC(F)(F)F)cc1", "activity change, negative = inhibition": "22.3% (inactive)"}
{"smiles": "CC(C)(O)/C=C/CC(C)(O)C1C(O)CC2(C)C3CCC4C(C)(C)C(=O)CCC4(C)C3CCC12C", "note": "(stereo not given)", "activity change, negative = inhibition": "-18.4% [at 33.1 µM] (inactive)"}
{"smiles": "COc1cccc2cc3c(c(O[C@@H]4O[C@H](CO[C@@H]5O[C@H](CO)[C@@H](O)[C@H](O)[C@H]5O)[C@@H](O)[C@H](O)[C@H]4O)c12)C(C)OC3=O", "note": "(stereo not given in full)", "activity change, negative = inhibition": "-12.8% [at 33.1 µM] (inactive)"}
{"smiles": "CC(=O)OC1C(O)CC2(C)C(CCC(C)C23Cc2c(O)cc(CO)c(C=O)c2O3)C1(C)C", "note": "(stereo not given)", "outcome": "inactive [at 33.1 µM]"}
{"smiles": "C[C@@H]1CCC/C=C/[C@H]2CC(=O)C[C@@H]2[C@@H](O)/C=C/C(=O)O1", "activity change, negative = inhibition": "-16.2% (inactive)"}
{"smiles": "NCc1ccc(Nc2ncc(F)c(Nc3ccccc3)n2)cc1", "activity change, negative = inhibition": "103% (inactive)"}
{"smiles": "CC1=CC(=O)C(=C(C)C)CC2C1CCC2(C)O", "note": "(stereo not given)", "activity change, negative = inhibition": "-3.97% (inactive)"}
{"smiles": "Cc1ccccc1CN1C2=NCCN2C(=O)C2=C1CCN(Cc1ccccc1)C2", "activity change, negative = inhibition": "-10.3% (inactive)"}
{"smiles": "O=C(Nc1ccccc1)N1CCN(Cc2ccc3ccccc3n2)CC1", "activity change, negative = inhibition": "21.3% (inactive)"}
{"smiles": "CC1OC(OC2C(O)C(OC3CCC4(C)C(CCC5(C)C4CC=C4C6CC(C)(COC7OC(CO)C(O)C(O)C7O)CC(O)C6(C)CCC45C)C3(C)C)OC(C(=O)O)C2O)C(O)C(O)C1OC1OCC(O)C(O)C1O", "note": "(stereo not given)", "activity change, negative = inhibition": "-26.7% [at 15.1 µM] (inactive)"}
